# Data taken from PubChem BioAssay (NCI).
# The panel holds about 79,000 compounds, 15% with a hit somewhere; the sample as a whole holds those more often. Values without a mark were called inactive. Active and inactive are the calls of the source. Cut-off read from the data, not from the text of the source: active = growth inhibition above about 70%; inactive = the rest.
# What was measured:
# [1] = NCI Yeast Anticancer Drug Screen. Data for the rad52 strain (AID 147);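 note: 0% = growth of vehicle-treated control cultures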; settings: S. cerevisiae rad52 mutant growth inhibition, hits give high values
# In short: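 Measured: yeast growth inhibition. System: strain with a defined DNA damage repair alteration. Reference: vehicle-treated control cultures.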
# [2] = NCI Yeast Anticancer Drug Screen. Data for the wt1 strain (AID 149);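 note: 0% = growth of vehicle-treated wt1 cultures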; settings: S. cerevisiae wt1 strain (SPY 50644) growth inhibition, hits give high values
# In short: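 wt1 yeast, compound-treated; % growth inhibition vs vehicle control.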
# [3] = NCI Yeast Anticancer Drug Screen. Data for the rad50EPP+ strain (AID 151);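 note: 0% = growth of vehicle-treated control cultures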; settings: S. cerevisiae rad50 mutant strain, hits give high values
# In short: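 One strain with a rad50 alteration (rad50EPP+) was compound-treated, its growth then compared to that of vehicle controls.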
# [4] = NCI Yeast Anticancer Drug Screen. Data for the rad50 strain (AID 155);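 note: 0% = growth of vehicle-only cultures of the same strain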; settings: S. cerevisiae rad50 strain growth inhibition, hits give high values
# In short: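 Genetically altered yeast (DNA repair pathway); compound treatment; growth inhibition vs vehicle ctrl.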
# [5] = NCI Yeast Anticancer Drug Screen. Data for the mec2-1 strain (AID 157); settings: S. cerevisiae mec2-1 strain, hits give high values
# In short: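 Test agents were screened against the mec2-1 yeast strain, with defined DNA repair or cell cycle alteration. Growth was scored as inhibition against vehicle-only controls.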
# [6] = NCI Yeast Anticancer Drug Screen. Data for the rad14 strain (AID 159);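 note: 0% = growth of vehicle-treated control cultures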; settings: S. cerevisiae rad14 strain growth inhibition, hits give high values
# In short: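 Test compounds were applied to a repair-deficient yeast strain. Its growth was then compared with that of cultures given vehicle alone, and inhibition was expressed relative to those controls.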
# [7] = NCI Yeast Anticancer Drug Screen. Data for the sgs1 mgt1 strain (AID 161);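 note: 0% = growth of cultures given vehicle only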; settings: S. cerevisiae sgs1 mgt1 strain, hits give high values
# In short: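 Test agents were incubated with a DNA-repair-mutant yeast strain. Growth was then read and compared against vehicle-treated controls.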
# [8] = NCI Yeast Anticancer Drug Screen. Data for the CLN2oe strain (AID 163);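 note: 0% = growth of vehicle-only control cultures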; settings: S. cerevisiae CLN2oe strain, hits give high values
# In short: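 Here, growth inhibition in a cell-cycle-altered yeast strain after compound exposure was quantified against vehicle control growth.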
# [9] = NCI Yeast Anticancer Drug Screen. Data for the cln2 rad14 strain (AID 165);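 note: 0% = growth equal to vehicle treated cultures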; settings: S. cerevisiae cln2 rad14 strain, hits give high values
# In short: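 Growth of compound-exposed yeast (cln2 rad14 genotype) measured and expressed as inhibition relative to vehicle.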
# [10] = NCI Yeast Anticancer Drug Screen. Data for the bub3 strain (AID 167); settings: S. cerevisiae bub3 mutant strain, hits give high values
# In short: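 Yeast carrying a defined mutation is treated with each compound, and growth is compared with that of vehicle-exposed cells to give inhibition.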
# [11] = NCI Yeast Anticancer Drug Screen. Data for the wt2 strain (AID 169);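 note: 0% = growth of vehicle-treated yeast cultures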; settings: S. cerevisiae wt2 strain growth inhibition, hits give high values
# In short: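 Genetically defined yeast strains from a DNA-repair/cell-cycle panel were used. Compound-exposed yeast growth was measured, and the inhibition was calculated relative to vehicle treatment.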
# [12] = NCI Yeast Anticancer Drug Screen. Data for the mlh1 strain (AID 171);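 note: 0% = growth of vehicle-treated control cultures of the same strain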; settings: S. cerevisiae mlh1 strain growth inhibition, hits give high values
# In short: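 Here the genetically defined yeast mutant is grown with each compound, and the extent to which its growth falls below that of vehicle-exposed cells is reported.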
# [13] = NCI Yeast Anticancer Drug Screen. Data for the sgs1 strain (AID 173);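 note: 0% = growth of vehicle-only control cultures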; settings: S. cerevisiae sgs1 mutant, hits give high values
# In short: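 Relative growth inhibition, referenced to vehicle, was determined in a yeast strain with a defined alteration affecting DNA damage repair or cell cycle control after compound exposure.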
# [14] = NCI Yeast Anticancer Drug Screen. Data for the mlh1 rad18 strain (AID 175); settings: S. cerevisiae mlh1 rad18 strain growth inhibition, hits give high values
# In short: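 In this whole-cell yeast screen, a strain with altered DNA damage repair is challenged with compound, and its growth is measured against matched vehicle-treated controls.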
# [15] = NCI Yeast Anticancer Drug Screen. Data for the rad18 strain (AID 177); settings: S. cerevisiae rad18 mutant growth inhibition, hits give high values
# In short: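 Screen uses a yeast strain with a defined lesion in DNA damage repair; compound effect is read as loss of growth compared to untreated vehicle cultures.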
# [16] = at 5.0 µM (retest, dose inferred, filed as 0.5)
# [17] = at 50.0 µM (retest, dose inferred, filed as 5.0)
smiles,measurement,setting,value
Brc1ccccc1-c1ncc(-c2ccccc2)o1,growth inhibition,[1]; at 1.2 µM,-7%
same,growth inhibition,[1]; at 3.7 µM,-3%
same,growth inhibition,[1]; at 11.0 µM,19%
same,growth inhibition,[1]; at 33.0 µM,42%
same,growth inhibition,[1]; at 100.0 µM,55%
same,growth inhibition,[2]; at 1.2 µM,-12%
same,growth inhibition,[2]; at 3.7 µM,-26%
same,growth inhibition,[2]; at 11.0 µM,-12%
same,growth inhibition,[2]; at 33.0 µM,21%
same,growth inhibition,[2]; at 100.0 µM,44%
same,growth inhibition,[3]; at 1.2 µM,-14%
same,growth inhibition,[3]; at 3.7 µM,10%
same,growth inhibition,[3]; at 11.0 µM,-1%
same,growth inhibition,[3]; at 33.0 µM,38%
same,growth inhibition,[3]; at 100.0 µM,62%
same,growth inhibition,[4]; at 1.2 µM,-1%
same,growth inhibition,[4]; at 3.7 µM,-2%
same,growth inhibition,[4]; [16],42%
same,growth inhibition,[4]; at 11.0 µM,24%
same,growth inhibition,[4]; at 33.0 µM,66%
same,growth inhibition,[4]; [17],81% (active)
same,growth inhibition,[4]; at 50.0 µM,72.2% (active)
same,growth inhibition,[4]; at 100.0 µM,70% (active)
same,growth inhibition,[5]; at 1.2 µM,7%
same,growth inhibition,[5]; at 3.7 µM,-23%
same,growth inhibition,[5]; [16],42%
same,growth inhibition,[5]; at 11.0 µM,-10%
same,growth inhibition,[5]; at 33.0 µM,40%
same,growth inhibition,[5]; [17],98% (active)
same,growth inhibition,[5]; at 50.0 µM,47.1%
same,growth inhibition,[5]; at 100.0 µM,76% (active)
same,growth inhibition,[6]; at 1.2 µM,-43%
same,growth inhibition,[6]; at 3.7 µM,-36%
same,growth inhibition,[6]; at 11.0 µM,-16%
same,growth inhibition,[6]; at 33.0 µM,55%
same,growth inhibition,[6]; at 100.0 µM,80% (active)
same,growth inhibition,[7]; [16],-18%
same,growth inhibition,[7]; [17],61%
same,growth inhibition,[7]; at 50.0 µM,71.4% (active)
same,growth inhibition,[8]; at 1.2 µM,0%
same,growth inhibition,[8]; at 3.7 µM,-8%
same,growth inhibition,[8]; at 11.0 µM,3%
same,growth inhibition,[8]; at 33.0 µM,6%
same,growth inhibition,[8]; at 100.0 µM,5%
same,growth inhibition,[9]; [16],33%
same,growth inhibition,[9]; [17],68%
same,growth inhibition,[9]; at 50.0 µM,37.9%
same,growth inhibition,[10]; at 1.2 µM,15%
same,growth inhibition,[10]; at 3.7 µM,6%
same,growth inhibition,[10]; [16],40%
same,growth inhibition,[10]; at 11.0 µM,52%
same,growth inhibition,[10]; at 33.0 µM,74% (active)
same,growth inhibition,[10]; [17],82% (active)
same,growth inhibition,[10]; at 50.0 µM,71.2% (active)
same,growth inhibition,[10]; at 100.0 µM,76% (active)
same,growth inhibition,[11]; at 1.2 µM,-46%
same,growth inhibition,[11]; at 3.7 µM,-43%
same,growth inhibition,[11]; at 11.0 µM,-35%
same,growth inhibition,[11]; at 33.0 µM,21%
same,growth inhibition,[11]; at 100.0 µM,43%
same,growth inhibition,[12]; at 1.2 µM,-4%
same,growth inhibition,[12]; at 3.7 µM,-13%
same,growth inhibition,[12]; at 11.0 µM,15%
same,growth inhibition,[12]; at 33.0 µM,47%
same,growth inhibition,[12]; at 100.0 µM,60%
same,growth inhibition,[13]; at 1.2 µM,-1%
same,growth inhibition,[13]; at 3.7 µM,-17%
same,growth inhibition,[13]; at 11.0 µM,7%
same,growth inhibition,[13]; at 33.0 µM,50%
same,growth inhibition,[13]; at 100.0 µM,60%
same,growth inhibition,[14]; [16],37%
same,growth inhibition,[14]; [17],82% (active)
same,growth inhibition,[14]; at 50.0 µM,56.9%
same,growth inhibition,[15]; at 1.2 µM,-7%
same,growth inhibition,[15]; at 3.7 µM,0%
same,growth inhibition,[15]; at 11.0 µM,51%
same,growth inhibition,[15]; at 33.0 µM,75% (active)
same,growth inhibition,[15]; at 100.0 µM,78% (active)
